Laboratory results taken from PubChem BioAssay (NCATS).
Where “and” joins values, the source holds several entries; their conditions need not be identical. Identical values can stand only once. Records with an inconclusive call do not appear. A number with no mark means an inactive call. Calls of active or inactive are those of the source. Calls follow the shape of the dose curve; as a rule, active = well fitted curve in the direction sought with a large enough effect; inconclusive = small, poorly fitted or top-dose-only effect, or another doubt; inactive = no such curve, though single readings can be large; an effect the other way counts as inactive or inconclusive. Where a SMILES comes first, the peptide text is derived from it. [ ]: non-standard residue; d: D form. Hyp = O=C(O)[CH]1C[CH](O)CN1; Phe(ol) = N[CH](CO)Cc1ccccc1; Iva = CC[C](C)(N)C(=O)O; Aib = CC(C)(N)C(=O)O

Key:
[1] = target: Calcium and integrin-binding protein 1 (Homo sapiens) (UniProt Q99828); experiment: Primary qHTS for Identification of Calcium Integrin Binding Protein 1 (CIB1) Competitor (AID 1508620);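 also: GST tagged CIB1 binding a fluorescein labelled alphaIIb integrin peptide tracer; top concentration of the series differs between compounds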
Calcium and integrin-binding protein 1 (Homo sapiens), sequence (Q99828 whole entry, looked up): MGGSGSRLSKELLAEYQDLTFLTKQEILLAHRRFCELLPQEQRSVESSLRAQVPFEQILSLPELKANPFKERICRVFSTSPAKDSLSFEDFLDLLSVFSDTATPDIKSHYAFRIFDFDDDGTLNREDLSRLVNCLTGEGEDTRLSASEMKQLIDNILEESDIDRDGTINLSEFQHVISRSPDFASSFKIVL
Procedure, shortened: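 Fluorescence polarization competition: CIB1-GST (1 uM final) preincubated with compound 15 min at room temperature, then FITC-labeled alphaIIb peptide (100 nM final) added for another 15 min. Polarization read at Ex 480/Em 540.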

[2] = Primary qHTS for inhibitors of nuclear receptor binding SET domain protein 2 (NSD2) in an isogenic RCH-ACV NSD2 p.E1099K mutant (9B) (AID 1645876); also: nearly all actives have a fitted effect of over 70% in size; also: potency is read from the fitted curve at half-maximal effect
[3] = Primary qHTS for inhibitors of nuclear receptor binding SET domain protein 2 (NSD2) in an RCH-ACV wild type WT cells (2C) (AID 1645877); also: nearly all actives have a fitted effect of over 70% in size; also: potency is read from the fitted curve at half-maximal effect
% is scaled to controls: 0 for no effect and ±100 for the full control effect.

## CC1(C)CC[C@]2(C(=O)O)[C@H](O)C[C@]3(C)C(=CCC4[C@@]5(C)CC[C@H](O[C@@H]6O[C@H](CO[C@@H]7OC[C@H](O)[C@H](O)[C@H]7O[C@@H]7OC[C@H](O)[C@H](O)[C@H]7O)[C@@H](O)[C@H](O)[C@H]6O)C(C)(C)C5CC[C@]43C)[C@@H]2C1 (some centres undefined)
[1]
  Potency: inactive
[2]
  Potency: 4.35 µM (active)
[3]
  activity change, negative = cell killing: -24.5% [at 9.23 µM]

## COc1cc2ncc(-c3ccccc3)nc2cc1OC
[1]
  Potency: inactive
[2]
  Potency: 20.5 µM (active)

## C=C(C)C1CC(O)C(C)C12CC(O)C1(C)OC1C2O (centres undefined)
[1]
  Potency: inactive
[2]
  Potency: 4.59 µM (active)
[3]
  Potency: 3.25 µM (active)

## COc1cc2c(NC3CCN(C(C)C)CC3)nc(N3CCC(F)(F)CC3)nc2cc1OCCCN1CCCC1
[1]
  Potency: inactive
[2]
  Potency: 20.5 µM (active)
[3]
  Potency: 11.5 µM (active)

## C=C[C@@]1(C)CCC2C(=CCC3[C@]2(C)CCC[C@@]3(C)C(=O)O)C1 (some centres undefined)
[1]
  Potency: inactive
[2]
  Potency: inactive
[3]
  Potency: inactive

## CCC(C)(NC(=O)C(CCC(N)=O)NC(=O)C1CC(O)CN1C(=O)C(C)(C)NC(=O)C(C)(C)NC(=O)C(CC(C)C)NC(=O)CNC(=O)C(NC(=O)C(C)(C)NC(=O)C(C)(C)NC(=O)C(C)(C)NC(=O)C(Cc1ccccc1)NC(C)=O)C(C)C)C(=O)N1CC(O)CC1C(=O)NC(C)(C)C(=O)NC(CO)Cc1ccccc1 (centres undefined) (Ac-F[Aib][Aib][Aib]VGL[Aib][Aib][Hyp]Q[Iva][Hyp][Aib][Phe(ol)]; configuration not given here)
[1]
  activity change, negative = inhibition: 1.74% [at 12.4 µM]
[2]
  activity change, negative = viability loss: -11.4% [at 9.23 µM]
[3]
  activity change, negative = cell killing: -29.8% [at 9.23 µM]

## OC1C=C2C3CN(Cc4cc5c(cc43)OCO5)C2CC1O (centres undefined)
[1]
  Potency: inactive
[2]
  Potency: 6.49 µM (active)
[3]
  Potency: 7.28 µM (active)

## C=C1C(=O)O[C@H]2/C=C(/C)[C@@H](OC(C)=O)C/C=C(\C)C[C@@H](OC(=O)/C(=C/C)COC(=O)/C(=C/C)CO)[C@@H]12
[1]
  Potency: inactive
[2]
  Potency: 1.78 µM (active)
[3]
  Potency: 1.12 µM (active)

## COc1ccc([C@H]2OC[C@H]3O[C@@H](O[C@H]4[C@@H]2NC[C@@H]4O)[C@H](O)[C@H]3O)cc1
[1]
  Potency: inactive
[2]
  Potency: 0.8 µM (active)
[3]
  Potency: 1.27 µM (active)

## CN1c2c(nc(N)[nH]c2=O)NC[C@@H]1CNc1ccc(C(=O)N[C@@H](CCC(=O)O)C(=O)O)cc1
[1]
  Potency: inactive
[2]
  Potency: inactive
[3]
  Potency: inactive

## Nc1nc(Nc2ccc3c(c2)CCC(N2CCCC2)CC3)nn1-c1cc2c(nn1)-c1ccccc1CCC2 (centres undefined)
[1]
  Potency: inactive
[2]
  Potency: 1.63 µM (active)
[3]
  Potency: 1.45 µM (active)

## CC1=CC2/C=C(\C)CCC(O)C(=O)C(O)CC(=O)C23C(=O)NC(CC(C)C)C3C1C (centres undefined)
[1]
  Potency: inactive
[2]
  Potency: 11.2 µM (active)
[3]
  Potency: 6.32 µM (active)

## COc1ccc(-c2ccccc2)cc1NS(=O)(=O)c1cc(Cl)cc(Cl)c1O
[1]
  Potency: inactive
[2]
  Potency: inactive
[3]
  Potency: inactive

## CO[C@@H]1CC(OC2CCC3(C)C(CCC45CCC(C6=CC(=O)OC6)C(C)(CCC43)C5=O)C2)O[C@H](C)[C@@H]1O[C@@H]1O[C@H](CO[C@@H]2O[C@H](CO)[C@@H](O)[C@H](O)[C@H]2O)[C@@H](O)[C@H](O)[C@H]1O (some centres undefined)
[1]
  Potency: inactive
[2]
  Potency: 1.73 µM (active)
[3]
  Potency: 3.46 µM (active)

## C/C(=C/CO)CCC1C(C)CCC2C(C)(C)CCCC12C (centres undefined)
[1]
  Potency: inactive
[2]
  Potency: inactive
[3]
  Potency: inactive

## COc1ccc(C2=NC(c3ccc(Cl)cc3)C(c3ccc(Cl)cc3)N2C(=O)N2CCNC(=O)C2)c(OC(C)C)c1 (centres undefined)
[1]
  Potency: inactive
[2]
  Potency: 5.78 µM (active)
[3]
  Potency: 2.58 µM (active)

## COc1cc(-n2cnc3cc(-c4ccc(Cl)cc4)sc3c2=O)ccc1OCCN1CCCC1
[1]
  Potency: inactive
[2]
  Potency: 7.28 µM (active)
[3]
  Potency: 5.78 µM (active)

## CC(=O)O[C@@H]1C[C@@]23C[C@@]24CC[C@H](O[C@@H]2OC[C@H](O)[C@H](O)[C@H]2O)C(C)(C)[C@@H]4CC[C@H]3[C@]2(C)[C@@H](O)C34O[C@H](C[C@@H](C)[C@@H]3[C@@]12C)[C@@H](C(C)(C)O)O4
[1]
  Potency: inactive
[2]
  Potency: inactive
[3]
  Potency: inactive

## O=c1cc(NCCCN[C@@H]2CCOc3c(Br)cc(Br)cc32)[nH]c2ccsc12
[1]
  Potency: inactive
[2]
  Potency: 20.5 µM (active)
[3]
  Potency: 20.5 µM (active)

## Cc1cc2ncc(C(=O)NCC(C)(C)NCC(=O)N3CCC[C@H]3C#N)cn2n1
[1]
  Potency: inactive
[2]
  Potency: inactive
[3]
  Potency: inactive

## C/C1=C\[C@@H](C)C[C@@H](C)[C@@H](Cc2cnco2)OC(=O)/C(C)=C/[C@@H](C)C[C@@H](C)[C@@H](Cc2cnco2)OC1=O
[1]
  Potency: inactive
[2]
  Potency: 1.78 µM (active)
[3]
  Potency: 3.17 µM (active)

## Cc1c[nH]c2ncnc(N3CCC(CN)(C(=O)Nc4cccc(OC(=O)N(C)C)c4)CC3)c12
[1]
  Potency: inactive
[2]
  Potency: 9.34 µM (active) and 7.42 µM (active)
[3]
  Potency: 10.5 µM (active) and 11.8 µM (active)

## C/C=C(\C)C(=O)O[C@H]1C=CC(=O)O[C@H]1/C=C/[C@@H](O)[C@H](C)O
[1]
  Potency: inactive
[2]
  Potency: 16.3 µM (active)
[3]
  Potency: 5.78 µM (active)

## C=C1C(=O)OC2C1CCC1(C)C(O)CCC(=C)C21 (centres undefined)
[1]
  Potency: inactive
[2]
  Potency: 18.3 µM (active)
[3]
  Potency: 16.3 µM (active)

## C=C(C)C(=O)O[C@H]1C[C@@](C)(O)C2(O)CCC(C)(/C=C3/OC(=O)C(COC)=C31)O2 (some centres undefined)
[1]
  Potency: inactive
[2]
  Potency: 1.42 µM (active)
[3]
  Potency: 0.713 µM (active)
